LmPK inhibitor: blocks Leishmania mexicana pyruvate kinase activity. Q27686. purified LmPK, Kinase-Glo ATP luminescence, 1 h. Potency, µM (series often up to 57.5 µM), for inactives: at the highest dose activity change, negative = inhibition, usual class: inhibitors. 290,000 compounds, 0.37% hits
Target sequence (Q27686 whole entry, looked up): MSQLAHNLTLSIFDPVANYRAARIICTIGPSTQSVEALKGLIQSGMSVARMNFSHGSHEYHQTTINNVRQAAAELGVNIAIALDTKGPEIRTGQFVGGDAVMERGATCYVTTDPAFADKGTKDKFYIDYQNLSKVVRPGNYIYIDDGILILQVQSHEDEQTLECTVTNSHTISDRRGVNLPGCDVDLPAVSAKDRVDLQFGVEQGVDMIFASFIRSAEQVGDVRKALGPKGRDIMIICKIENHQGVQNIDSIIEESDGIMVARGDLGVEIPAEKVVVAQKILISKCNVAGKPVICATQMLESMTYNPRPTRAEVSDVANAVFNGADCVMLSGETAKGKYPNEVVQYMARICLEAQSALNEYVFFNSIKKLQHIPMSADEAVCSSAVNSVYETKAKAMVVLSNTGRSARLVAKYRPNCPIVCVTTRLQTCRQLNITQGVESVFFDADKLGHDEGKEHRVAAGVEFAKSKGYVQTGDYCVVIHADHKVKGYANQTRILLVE
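Screened at intermediate enzyme activity to detect both inhibitors and activators: LmPK at 0.1 nM, with a 0.5 nM enzyme column as activation reference. PEP 0.5 mM, ADP 0.1 mM; ATP detected by luminescence after 1 h.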
Tb PYK inh: T. brucei pyruvate kinase inhibition. Potency, µM (titrated, usually from 76.8 µM), without a hit: top-dose activity, negative = inhibition, most hits filed as inhibitors. AID 624173. TbPYK enzyme, Kinase-Glo Plus ATP luminescence, 45 min. 410,000 compounds, 0.12% hits; also: nearly all actives have a fitted effect of over 50% in size
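In this concentration-response screen, enzyme-free wells defined baseline while DMSO plates tracked drift. Each reaction combined TbPYK, substrate, compound and 130 uM ADP for 45 min at room temperature. Kinase-Glo Plus luminescence gave the signal.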
Sm TGR block: S. mansoni TGR enzyme inhibition; 360,000 compounds, 3% hits; purified TGR, DTNB reduction, TNB absorbance 405 nm; Potency, µM (top dose mostly 114 µM), without a hit: at the top dose activity change, negative = inhibition, hits mostly inhibitors; also: nearly all actives have a fitted effect of over 60% in size
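First, TGR (20 nM dispensed) and NADPH were mixed with compound. Second, a 15 min room-temperature incubation followed. Third, further NADPH and then DTNB were added to start the reaction. Finally, TNB absorbance was monitored kinetically.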
RE007 growth inh: less growth of the S. pombe RE007 Vpr strain; Potency, µM (highest dose often 92.2 µM), inactives show at the top dose activity change, negative = less growth, actives largely listed as inhibitors; 360,000 compounds, 0.21% hits; AID 651644; S. pombe RE007 Vpr strain, BacTiter-Glo ATP luminescence, 24 h; active = well fitted falling curve with a large enough effect; inconclusive = small, poorly fitted or top-dose-only effect; inactive = no such curve, though single readings can be large or run the other way; also: nearly all actives have a fitted effect of over 50% in size
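Fission yeast RE007 carrying one integrated HIV-1 vpr copy, seeded at OD 0.01 in PMG+AL medium with 23 nL pinned compound. Grown 24 h at 30 degrees; viability read by BacTiter-Glo luminescence after 5 min.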
* = called active by the depositor; ? = inconclusive; . = not tested or not shown; [ ] = another dose, or the depositor's remark. Only some compounds are listed: those with a hit (about 3% of all), similar ones and a draw of the others. Unless noted, calls follow the shape of the dose curve; as a rule, active = well fitted curve in the direction sought with a large enough effect; inconclusive = small, poorly fitted or top-dose-only effect, or another doubt; inactive = no such curve, though single readings can be large; an effect the other way counts as inactive or inconclusive. % is scaled to controls: 0 for no effect and ±100 for the full control effect; potency is read from the fitted curve at half-maximal effect.

SMILES | LmPK inhibitor | Tb PYK inh | Sm TGR block | RE007 growth inh
Nc1cccc2nsnc12 | -6.3% | 0.1% | 35.5µM* | 2.6%
CCCCn1c(C)c(C(=O)OCC)c2c(CN3CCOCC3)c(O)ccc21 | 2.1% | 1.1% | 39.8µM* | 0.1%
Fc1cccc(CNc2ncnc3ccc(-c4ccoc4)cc23)c1 | . | . | -15.4% | .
C#CCNC(=O)C1=C[C@H](C2CCCCC2)[C@@H](CCCO)[C@H](OCC)O1 | 3.8% | -1.2% | 17.8µM* | 11.6%
Cc1ccc(NC(=O)c2cc(N3C(=O)CCC3=O)ccc2N2CCOCC2)cc1 | 2.0% | -18.3% | 7.7% | -7.6%
Cc1ccc(NC(=O)Nc2ccccc2C(N)=O)cc1 | 15.8µM* | -16.6% | 0.8% | .
Cc1ccc(N2C(=O)CC(Sc3ncn[nH]3)C2=O)cc1C (stereo not given) | 4.9% | -0.4% | 0.316µM* | ?
O=c1c(-c2n[nH]c(=S)n2-c2ccccc2)cccn1Cc1cccc(Cl)c1 | -3.8% | 12.6µM* | -4.0% | 10.2%
CN1CCN(C(=O)Nc2ccccc2)CC1 | -1.4% | 0.6% | . | -8.7%
O=C(Nc1ncc2c(n1)CC(c1ccco1)CC2=O)c1ccco1 (stereo not given) | -1.3% | -5.2% | 20µM* | -22.0%
CC(=O)OCC1=C(C(=O)O)N2C(=O)C(NC(=O)CC(C)c3ccccc3)C2SC1 (stereo not given) | . | 1.4% | 28.2µM* | -10.6%
COc1ccccc1-n1c(Cc2cccs2)n[nH]c1=S | -20.4% | ? | -20.3% | -6.8%
CCOC(=O)C1CCN(C(c2ccc(SC)cc2)c2c(O)cc(C)n(Cc3ccco3)c2=O)CC1 (stereo not given) | . | -6.8% | 5.01µM* | .
Oc1ccccc1Oc1ncc(Br)c(Cl)n1 | -0.6% | 1.6% | 35.5µM* | 1.0%
Cc1cc(CNC(=S)Nc2cccc(Cl)c2Cl)nn1C | 0.9% | -9.6% | 12.6µM* | 18.3%
O=C(O)CCCN1C(=O)/C(=C\c2ccco2)SC1=S | 8.6% | ? | ? | -8.0%
CC(=O)c1ccc(N2CCN(C(=O)CCC(=O)c3cccs3)CC2)cc1 | -11.1% | -16.0% | 3.2% | -3.6%
O=C(N/N=C/c1ccc2c(c1)OCO2)c1ccc(Cl)cc1Cl | 3.9% | -4.9% | -0.3% | -3.0%
Cc1ccc(C)c(CNC(=O)c2ccc3c(c2)nc2n3CCCCC2)c1 | . | -3.4% | -2.1% | .
CCOc1ccc(N2C(=O)/C(=C/c3ccco3)C(=O)NC2=S)cc1 | 18.9% | ? | 22.4µM* | 0.4%
Cc1ccc(Nc2nc(N)nc(CCl)n2)c(C)c1 | 4.0% | -3.5% | 31.6µM* | -6.3%
COCCCn1c(C)cc(C(=O)CN2c3cccc4cccc(c34)S2(=O)=O)c1C | . | -19.0% | 22.4µM* | 4.5%
Cc1ccc(N2CC(C(=O)OCC(=O)Nc3c(C)cccc3C)CC2=O)cc1 (stereo not given) | . | -9.8% | . | -24.3%
CCOc1ccc(-c2nc(CSCC(=O)N3CCN(C(=O)c4ccco4)CC3)c(C)o2)cc1 | 12.4% | 0.0% | 89.1µM* | -14.6%
COc1ccc(S(=O)(=O)N(CC(=O)N2CCCCCC2)c2ccccc2OC)cc1 | 0.6% | -0.7% | 1.6% | 6.9%
SMILES | LmPK inhibitor | Tb PYK inh | Sm TGR block | RE007 growth inh
COc1ccccc1Nc1ccc([N+](=O)[O-])cc1N | 4.1% | -1.5% | 0.9% | 9.0%
CCOC(=O)/C=C/C(=O)Nc1cccc([N+](=O)[O-])c1 | -4.3% | ? | 0.708µM* | 8.91µM*
COc1ccc(C(CNC(=O)c2oc3ccccc3c2C)N2CCCCC2)cc1 (stereo not given) | . | 5.8% | -1.3% | .
Cc1nc2scc(-c3ccccc3)c2c(=O)n1N | 8.7% | -0.3% | 0.0%[11.4 µM] | 1.5%
CN(C)c1ccc(C(C(=O)NC2CCCC2)N(Cc2cccnc2)C(=O)c2snc(C(N)=O)c2N)cc1 (stereo not given) | 3.6% | -5.9% | 7.0% | ?
O=C(CC(SCc1ccco1)c1ccc(O)cc1)c1cccs1 (stereo not given) | -17.5% | -4.5% | 28.2µM* | -17.3%
CC1(C)CC(N2CCOCC2)=CC(=[N+]2CCOCC2)C1 | 8.4% | -0.5% | 44.7µM* | -4.4%
CC1(OC(=O)c2ccc(Cl)nc2)C(=O)C=C2C=C3CCCN3C=C2C1=O (stereo not given) | -2.0%[11.5 µM] | -3.0% | 35.5µM* | -12.9%
O=C(CCc1ccccc1)Nc1nccs1 | 7.2% | 6.2% | -24.6% | -5.2%

Source: PubChem
